Bioassay records as filed in PubChem BioAssay.
HT1080-NT tox: qHTS for induction of synthetic lethality in tumor cells producing 2HG: qHTS for the HT-1080-NT fibrosarcoma cell line; HT-1080-NT fibrosarcoma viability, CellTiter-Glo ATP luminescence, 48 h; AID 686970, 2013; hit rate 1.6% among 360,000; Potency, µM (titrated, usually from 46.1 µM), without a hit: at the highest dose activity, negative = less viability, most hits filed as cytotoxic;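 note: NT is the 2HG producing partner of a matched IDH1 knockdown line; 0% = DMSO-treated cells and -100% = media-only wells without cells; nearly all actives have a fitted effect of over 55% in size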
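Fibrosarcoma NT cells, 750 per well in 5% FBS RPMI, were exposed to compound for 48 hours. Viability: CellTiter-Glo luminescence.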
TGFb inhibitor: qHTS for Inhibitors of TGF-b; HepG2 CAGA-GFP TGF-b/SMAD3 reporter, GFP fluorescence, 18 h; TGF-beta stimulated, 500 pg/mL final; Potency, µM (doses to about 46.1 µM), for the others: at the top dose activity, negative = inhibition, most hits filed as inhibitors; hit rate 1.2% among 410,000; AID 588855, 2011; note: % is set by controls: 0 for no effect and ±100 for the full control effect; nearly all actives have a fitted effect of over 65% in size
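First, reporter cells (HEPG2 CAGA-GFP) rested 2 h at 37 degrees C. Next, compounds were pinned in and TGF-beta added to 500 pg/mL final. After 18 h, GFP was imaged per cell and summed per well.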
TDP1 cell noCPT: qHTS for Inhibitors of human tyrosyl-DNA phosphodiesterase 1 (TDP1): qHTS in cells in absence of CPT; DT40 Tdp1-/- hTDP1 cells, no CPT, ATP luminescence, 48 h; hit rate 15% among 420,000; Potency, µM (highest dose often 46.2 µM), inactives show at the highest dose activity change, negative = growth inhibition, usual class: inhibitors; note: % is set by controls: 0 for no effect and ±100 for the full control effect; nearly all actives have a fitted effect of over 55% in size
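Camptothecin absent (DMSO only). Human TDP1-complemented DT40 knockout cells, 400 cells/well, 37 °C for minimum 48 hr; ATP measured via CellTiter-Glo, 30 min dark incubation, luminescence.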
HT1080 IDH1KD tx: qHTS for induction of synthetic lethality in tumor cells producing 2HG: qHTS for the HT-1080-IDH1KD cell line. HT-1080 IDH1 knockdown viability, ATP luminescence, 48 h. hit rate 2% among 360,000. Potency, µM (highest dose often 46.1 µM), for the others: top-dose activity, negative = toxicity, actives largely listed as cytotoxic;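 note: 0% = DMSO wells and -100% = cell-free medium wells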
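Viability of IDH1-knockdown HT-1080 fibrosarcoma cells was assessed by CellTiter-Glo after 48 h at 37 °C with titrated compound; concentration-effect curves were classified by fit quality and response size.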
HepG2 tox-1: qHTS for Inhibitors of TGF-b: Cytotox Counterscreen; hit rate 0.76% among 410,000; Potency, µM (series often up to 46.1 µM), for the others: top-dose activity change, negative = cytotoxicity, actives largely listed as cytotoxic; HepG2 CAGA-GFP viability, ATP luminescence, 18 h
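CellTiter-Glo luminescence gave cytotoxicity after 18 hours at 37 degrees C. The cells were HepG2 CAGA-GFP in 1% FBS DMEM, stimulated with 500 pg/mL TGF-beta after compound addition. %Activity was normalised to no-cell wells (complete cell-killing) and DMSO (no toxicity), and curves were fitted and classified.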
DT40 TDP1 CPT: qHTS for Inhibitors of human tyrosyl-DNA phosphodiesterase 1 (TDP1): qHTS in cells in presence of CPT. chicken DT40 Tdp1-/-;hTDP1 cells + 20 nM CPT, ATP luminescence, 48 h. Potency, µM (doses to about 46.2 µM), for the others: at the highest dose activity change, negative = growth inhibition, hits mostly inhibitors. hit rate 12% among 420,000. AID 686979, 2013; note: % is set by controls: 0 for no effect and ±100 for the full control effect; nearly all actives have a fitted effect of over 55% in size
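Cell growth measured by CellTiter-Glo luminescence after a minimum 48 h, 37 C compound exposure with 20 nM CPT in Tdp1-knockout DT40 cells stably expressing hTDP1, seeded 400/well; qHTS titration format.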
TGFb confirm: qHTS for Inhibitors of TGF-b: Confirmation of Cherry Picks | shares compounds with TGFb inhibitor | HepG2 CAGA-GFP TGF-b reporter, GFP fluorescence, 18 h; cells stimulated with TGF-beta, 500 pg/mL | Potency, µM (top dose mostly 46.1 µM), without a hit: at the highest dose activity, negative = inhibition, usual class: inhibitors | hit rate 63% among 1,600; note: % is set by controls: 0 for no effect and ±100 for the full control effect; nearly all actives have a fitted effect of over 65% in size
HepG2 tox-2: qHTS for Inhibitors of TGF-b: Cytotox Counterscreen for Cherry Picks | shares compounds with TGFb inhibitor | HepG2 CAGA-GFP viability, ATP luminescence, 18 h; cells stimulated with TGF-beta, 500 pg/mL | Potency, µM (doses to about 46.1 µM), for the others: top-dose activity, negative = cytotoxicity, most hits filed as inhibitors | hit rate 27% among 1,600; note: % is set by controls: 0 for no effect and ±100 for the full control effect; nearly all actives have a fitted effect of over 70% in size
TGFb CCL64 inh: qHTS for Inhibitors of TGF-b: CCL64 Cells Orthogonal Assay for Cherry Picks. Potency, µM (series often up to 46.1 µM), without a hit: at the highest dose activity, negative = inhibition, actives largely listed as inhibitors. CCL64 CAGA-GFP reporter, TGF-b stimulated, GFP fluorescence, 18 h. hit rate 41% among 1,600. shares compounds with TGFb inhibitor; note: nearly all actives have a fitted effect of over 65% in size
COP TGFb inh: qHTS for Inhibitors of TGF-b: Hit Validation in HepG2 Cells using COP promoter | hit rate 3% among 1,600 | HepG2 COP-GFP TGF-b reporter, GFP fluorescence, 18 h; cells stimulated by added recombinant TGF-beta | AID 720537, 2013 | Potency, µM (titrated, usually from 46.1 µM), without a hit: at the highest dose activity, negative = inhibition, hits mostly inhibitors | shares compounds with TGFb inhibitor; note: nearly all actives have a fitted effect of over 70% in size
Numbers without * were called inactive. Only some compounds are listed: those with a hit (about 17% of all), similar ones and a draw of the others. Calls come from the whole dose curve; as a rule, active = well fitted curve in the direction sought with a large enough effect; inconclusive = small, poorly fitted or top-dose-only effect, or another doubt; inactive = no such curve, though single readings can be large; an effect the other way counts as inactive or inconclusive. Potency is the fitted concentration of half-maximal effect.

Cc1ccc(NC(=O)C2CC(=O)n3ncnc3N2)cc1C (stereo unspecified) was read as HT1080-NT tox inconclusive, TGFb inhibitor 7%, TDP1 cell noCPT -2%, HT1080 IDH1KD tx 8%, HepG2 tox-1 -1% and DT40 TDP1 CPT -5%.
Screening CC(c1ccccc1)N1C(=O)c2ccccc2C1O (stereo unspecified) returned HT1080-NT tox 1%, TGFb inhibitor 11%, TDP1 cell noCPT -2%, HT1080 IDH1KD tx -1%, HepG2 tox-1 1% and DT40 TDP1 CPT -1%.
`O=C(C1=C[C@@H](c2ccc(C(F)(F)F)cc2)C[C@@H](OCc2ccc(CO)cc2)O1)N1CCN(Cc2ccccc2)CC1` gave HT1080-NT tox -30%, TGFb inhibitor 14µM*, TDP1 cell noCPT inconclusive, HT1080 IDH1KD tx -30%, HepG2 tox-1 -5%, DT40 TDP1 CPT inconclusive, TGFb confirm 18µM*, HepG2 tox-2 -26%, TGFb CCL64 inh inconclusive and COP TGFb inh 27%.
`O=C(Nc1cccnc1)c1ccc([N+](=O)[O-])s1` gave HT1080-NT tox inconclusive, TGFb inhibitor 10µM*, TDP1 cell noCPT 0.65µM*, HT1080 IDH1KD tx inconclusive, HepG2 tox-1 11µM*, DT40 TDP1 CPT 0.73µM*, TGFb confirm 15µM*, HepG2 tox-2 23µM*, TGFb CCL64 inh inconclusive and COP TGFb inh inconclusive.
Screening COc1ccc(NCc2nc3ccccc3n2CCOc2ccc(C)cc2)cc1 returned HT1080-NT tox 18µM*, TGFb inhibitor 14µM*, TDP1 cell noCPT 16µM*, HT1080 IDH1KD tx inconclusive, HepG2 tox-1 -32%, DT40 TDP1 CPT 16µM*, TGFb confirm 13µM*, HepG2 tox-2 inconclusive, TGFb CCL64 inh 8.2µM* and COP TGFb inh 40%.
COc1cccc(C(=O)NCC(=O)N2CCC(C)CC2)c1 was read as HT1080-NT tox 12%, TGFb inhibitor -2%, TDP1 cell noCPT -4%, HT1080 IDH1KD tx 18%, HepG2 tox-1 6% and DT40 TDP1 CPT 1%.
Screening CC(C)CCNC(=O)CSc1nc2ccsc2c(=O)n1Cc1ccccc1Cl returned TGFb inhibitor -6%, TDP1 cell noCPT inconclusive, HepG2 tox-1 5% and DT40 TDP1 CPT inconclusive.
For CC(C)n1nnnc1C1c2ccccc2C(=O)N1Cc1ccccc1 (stereo unspecified) the results were HT1080-NT tox 25%, TDP1 cell noCPT -28%, HT1080 IDH1KD tx 18% and DT40 TDP1 CPT 2%.
`O=C(O)c1cc([N+](=O)[O-])ccc1-c1ccc([N+](=O)[O-])cc1C(=O)O` gave HT1080-NT tox 9%, TGFb inhibitor -2%, TDP1 cell noCPT 3%, HT1080 IDH1KD tx 17%, HepG2 tox-1 5% and DT40 TDP1 CPT 2%.
Screening CCCC(c1nnnn1Cc1ccccc1)N1CCN(c2ccccc2OC)CC1 (stereo unspecified) returned HT1080-NT tox 1%, TGFb inhibitor 8%, TDP1 cell noCPT inconclusive, HT1080 IDH1KD tx 3%, HepG2 tox-1 -12% and DT40 TDP1 CPT inconclusive.
For Cc1noc2ncnc(Oc3cc(Cl)ccc3Cl)c12 the results were HT1080-NT tox inconclusive, TGFb inhibitor inconclusive, TDP1 cell noCPT 2%, HT1080 IDH1KD tx 9%, HepG2 tox-1 -27%, DT40 TDP1 CPT -17%, TGFb confirm 18µM*, HepG2 tox-2 inconclusive, TGFb CCL64 inh inconclusive and COP TGFb inh 17%.
Nc1ncnc2c1ncn2[C@@H]1O[C@H](C(=O)NCc2ccc(OC(F)(F)F)cc2)[C@@H](O)[C@H]1O was read as HT1080-NT tox -1%, TGFb inhibitor inconclusive, TDP1 cell noCPT -4%, HT1080 IDH1KD tx -14%, HepG2 tox-1 -29%, DT40 TDP1 CPT 4%, TGFb confirm inconclusive, HepG2 tox-2 -15%, TGFb CCL64 inh -15% and COP TGFb inh -1%.
Screening Cc1ccccc1Cn1cc(S(=O)(=O)c2ccc(Cl)cc2)c(=O)c2cc3c(cc21)OCO3 returned TGFb inhibitor -9%, TDP1 cell noCPT inconclusive, HepG2 tox-1 -4% and DT40 TDP1 CPT -15%.
Screening O=C(Nc1cccc2ccccc12)c1ccc([N+](=O)[O-])s1 returned HT1080-NT tox inconclusive, TGFb inhibitor 8.9µM*, TDP1 cell noCPT 10µM*, HT1080 IDH1KD tx inconclusive, HepG2 tox-1 11µM*, DT40 TDP1 CPT 15µM*, TGFb confirm 16µM*, HepG2 tox-2 26µM*, TGFb CCL64 inh inconclusive and COP TGFb inh 50%.
